# Experimental data published in the supplement of paper PMC4954754.
# ± gives the uncertainty stated by the source.
# Test system: HEK293T-Rex XBP1-RLuc
# Assay: XBP1-RLuc splicing reporter activation, triplicate, relative to 500 nM thapsigargin (% of thapsigargin); higher = stronger IRE1/XBP1s reporter activation
# Conditions: 6.8 µM; 18 h; screen: confirmation
# Procedure: (§1)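 HEK293T-Rex cells stably expressing the ERSE-firefly luciferase (BiP promoter, ATF6-preferring) or XBP1-splicing Renilla luciferase (IRE1/XBP1s) reporter, 1536-well plates, compound at 6.8 µM for 18 hr at 37 °C; luminescence read […] and expressed as % activation = 100*(compound - median DMSO)/(median 500 nM thapsigargin - median DMSO). Primary screen was single-pass; confirmation screen in triplicate (mean ± SD).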
row,SMILES,XBP1-RLuc splicing reporter activation
1,Nc1nc(Nc2ccc(Cl)cc2)nc2ccccc12,8.65 ± 0.74
2,COc1ccc(-c2cnnc(N/N=C/c3ccc(O)c(O)c3)n2)cc1,24 ± 2.2
3,O=[N+]([O-])c1ccccc1N/N=C/c1ccc(O)c(O)c1,10.3 ± 1.3
4,CCCNC(=O)c1cc(-c2ccc(F)cc2)on1,4.12 ± 0.34
5,c1ccc2cc(-c3cnnc(N4CCOCC4)n3)ccc2c1,1.22 ± 0.96
6,O=C(NC1CCCC1)c1cc(-c2cccs2)on1,4.95 ± 0.3
7,COc1ccccc1-c1cnnc(N/N=C/c2c[nH]c3ccccc23)n1,8 ± 0.78

# Test system: HEK293T-Rex ERSE-FLuc
# Assay: ERSE-FLuc reporter activation, triplicate confirmation, relative to 500 nM thapsigargin (% of thapsigargin); higher = stronger ATF6/ERSE reporter activation
# Conditions: 6.8 µM; 18 h; screen: confirmation
# Procedure: as §1
row,SMILES,ERSE-FLuc reporter activation
1,Cc1ccc2nc(/C(C#N)=C/c3ccc(O)cc3)[nH]c2c1,30.3 ± 3
2,O=C(Nc1ccccc1O)c1ccc(NS(=O)(=O)c2cccc3cccnc23)cc1,25.6 ± 8.1
3,CC(=O)Nc1ccc2nc(-c3ccc(OC(C)=O)cc3)sc2c1,25.9 ± 3.6
4,Nc1nc(Nc2ccc(Cl)cc2)nc2ccccc12,30.7 ± 5.2
5,CCc1nc2sc(C(=O)c3ccccc3)c(N)c2cc1C,26.2 ± 2.5
6,COc1ccc(-c2cnnc(N/N=C/c3ccc(O)c(O)c3)n2)cc1,35.9 ± 7.5
7,O=C(N/N=C/c1cccc2ccccc12)c1ccc2c(c1)OCO2,29.9 ± 4.3
8,O=[N+]([O-])c1ccccc1N/N=C/c1ccc(O)c(O)c1,43.3 ± 6.8
9,CCCNC(=O)c1cc(-c2ccc(F)cc2)on1,42 ± 5.5
10,Cc1nc(-c2coc3c(O)c(O)ccc3c2=O)cs1,25.2 ± 4.1
11,CCCCNC(=O)c1cc(-c2ccc(F)cc2)on1,40.8 ± 5.3
12,Nc1ccc2nc(-c3ccc(Br)cc3)[nH]c2c1,36.7 ± 10
13,Cc1ccc2nc(/C(C#N)=C/c3ccc(O)c(O)c3)[nH]c2c1,38.9 ± 2.7
14,Oc1ccccc1/C=N\Nc1nc2ccccc2o1,26.6 ± 4.4
